Assay outcomes: PubChem, several laboratories
PTK2B oligo ant: Pyk2 (human) oligomerization antagonism | z-score (the deposit names both 25 µM and 10 µM) | Q293 cells, Pyk2 FERM NanoBiT luminescence; active compounds read low | AID 1347419 | 99,000 compounds, 0.83% hits;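 active means Z-score of -3 or lower, scaled per plate to the spread of control and sample wells; inactive means z-score above -3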;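 further: negative z-score means lost luminescence so less FERM oligomerization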
FAK blocker: inhibitors of human focal adhesion kinase; biochemical FAK kinase activity assay; Q05397; AID 727; inhibition, %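 (tested at 7 µM)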; 97,000 compounds, 0.84% hits;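 further: 0% = DMSO and 100% = reference compound high control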
Mac1 fbg enh: increases human CD11b/CD18 adhesion to fibrinogen. P05107+P11215. K562 CD11b/CD18 adhesion to fibrinogen, ATPlite luminescence. activation, % at 10 µM. 93,000 compounds, 0.07% hits. AID 1499;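 active means 10 µM primary screen giving 50% or more activity, confirmed by 40% or more on retest at that dose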
DAT uptake mod: human DAT dopamine uptake with cocaine, either direction; AID 449768; Q01959; B-score at 10 µM; 110,000 compounds, 1.3% hits; LLC-PK1 hDAT cells, [14C]-dopamine uptake with cocaine IC80; actives deviate in either direction;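 active means Z score or B-score, a plate-position-corrected score, falls beyond the plate's 99.7% confidence bounds, in either direction; inactive means both scores lie inside the 99.7% bounds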;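 further: scored against the spread of the other compound wells on the same plate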
Mac1 fbg inh: CD11b/CD18-fibrinogen binding inhibition; P05107+P11215; K562 CD11b/CD18 adhesion to fibrinogen, ATPlite luminescence; Mn2+ added to activate the integrin; inhibition, % at 10 µM; 93,000 compounds, 0.54% hits; AID 1497;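 active means primary inhibition of 50% or more at 10 µM, then 40% or more on retest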
D1 allo mod: D1 dopamine receptor (human) allosteric modulation. HEK293 D1, CRE-luciferase, dopamine EC30 potentiation; actives deviate in either direction. B-score at 10 µM. 58,000 compounds, 5.9% hits. AID 641;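 active means luminescence count or its row- and column-corrected plate score outside the 99.7% band of the plate's sample wells, on either side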
FAK inh confirm: confirmation of human focal adhesion kinase (FAK) inhibitors. inhibition, % at 7 µM. 750 compounds, 28% hits. FAK kinase biochemical inhibition assay. shares compounds with FAK blocker
* marks the source's active call; other numbers are inactive results; x = no result given. Shown is part of a subset that was picked to be rich in hits. Unless noted, no stated cut-off is given here; in the data, active means inhibition above about 19%; inactive means the rest.

SMILES	PTK2B oligo ant	FAK blocker	Mac1 fbg enh	DAT uptake mod	Mac1 fbg inh	D1 allo mod	FAK inh confirm
Cc1ccc2nc(/C(C#N)=C\c3ccc(N4CCCCC4)c([N+](=O)[O-])c3)[nH]c2c1	-2.29	23.6*	68.0	0.22	1.3	x	18.3
CCCS(=O)(=O)N1CCN(S(=O)(=O)c2ccccc2)CC1	1.18	0.0	3.4	0.229	-0.5	x	x
Cc1cccc(Oc2ncnc3oc(-c4ccccc4)cc23)c1C	-0.2	3.5	-0.3	-0.351	-31.5	x	x
O=C(OCC(=O)N1CCN(C(=O)c2ccco2)CC1)c1cc(-c2ccc(Cl)c(Cl)c2Cl)nc2ccccc12	0.03	35.3*	41.5	x	-15.6	x	19.2*
CCC(NC(=O)Nc1ccc(O)cc1)(C(F)(F)F)C(F)(F)F	-0.29	20.1*	-0.8	-0.163	1.9	-0.705	-1.5
COc1cccc(NC(=O)COc2ccc(N3CC(C(=O)NCC(C)C)CC3=O)cc2)c1 (configuration not stated)	0.43	18.1	3.7	-0.0225	9.0	-0.0964	x
O=C1CSC(c2ccc(F)cc2)N1c1nnc(C23CC4CC(CC(C4)C2)C3)s1 (configuration not stated)	x	-0.1	3.4	-0.621	-1.9	x	x
CS(=O)(=O)N1CCN(c2ccccc2NC(=O)c2ccc(Br)o2)CC1	-0.46	21.1*	1.5	1.99	-6.9	x	3.4
CN(C)c1ccc(-c2nn3c(-c4ccccc4Cl)nnc3s2)cc1	-0.57	3.4	x	-0.0838	x	0.586	x
Cc1ccc(C)c(N2CCN(S(=O)(=O)c3ccc4[nH]c(=O)c(=O)[nH]c4c3)CC2)c1	0.24	-11.1	-1.1	-0.911	-8.7	0.58	x
CN(Cc1ccccc1)c1nc2c(c(=O)[nH]c(=O)n2C)n1CCCSc1ncccn1	2	-2.1	-2.1	1.65	-5.2	x	x
CCC(=O)c1cc(-c2nc3ccccc3n2C)n(C)c1	-0.28	-0.2	0.4	1.22	4.2	0.271	x
Cc1ccc(-n2cnc3cc(NCc4cccs4)ccc32)cc1	-1.5	3.6	-1.0	0.627	10.7	x	x
O=C1C(Nc2ccccc2)=C(N2CCCCC2)C(=O)c2ccccc21	0.37	22.8*	x	-4.95*	x	x	4.0
Cc1ccc2cc3cc(C(=O)NCc4ccc5c(c4)OCO5)oc3nc2c1	-0.5	27.9*	64.0	-0.627	-10.9	-0.613	19.9*
O=C1C(Nc2cccc(O)c2)=C(N2CCCCC2)C(=O)c2ccccc21	-0.39	26.8*	x	-2.74*	x	x	4.5
Cc1c(Cl)cccc1N=Cc1ccc([N+](=O)[O-])s1	1.23	25.1*	x	-0.935	x	x	-0.7
O=C(NCCc1ccccc1)c1ccco1	0.31	-0.7	x	x	x	x	x
O=C1Nc2ccccc2S/C1=C/Nc1cccc(Cl)c1	-0.42	26.1*	21.4	-0.34	-1.4	x	6.3
O=C(OCC(=O)N1CCN(C(=O)c2ccco2)CC1)c1cc(-c2ccco2)nc2ccccc12	0.63	69.2*	0.9	0.543	6.2	x	17.0
Cc1cc(C)cc(N2CC34C=CC(O3)C(C(=O)OCC(=O)NCc3ccco3)C4C2=O)c1 (configuration not stated)	0.28	-0.1	0.0	0.743	-3.1	0.016	x
Nn1c(SCc2cccc3ccccc23)nnc1-c1ccco1	-0.08	6.6	-1.4	0.778	4.9	-0.443	x
Nc1nc2ccc([N+](=O)[O-])c(N)c2s1	-0.02	25.3*	x	-0.0414	x	x	6.3
COc1ccc(OCCSc2nnc(-c3ccc(OC)cc3)n2N)cc1	0.95	-0.7	-5.2	-0.108	-5.1	x	x
O=C(N/N=C/c1ccc(F)cc1)c1cc(-c2ccco2)nc2ccccc12	0.2	72.1*	x	x	x	x	44.8*
CCOC1(OCC)N=C(N)C2(C#N)C(c3ccc(NC(C)=O)cc3)C12C#N (configuration not stated)	1.18	2.6	-4.4	0.0181	-1.4	-0.282	x
